Assay results reported in PubChem BioAssay (EPA / NIEHS).
Records with an inconclusive call do not appear. Calls of active or inactive are those of the source. How the source made its calls: active means hit-call score of the fitted dose curve at least 0.9, where 1 is the maximum; inconclusive means response in the unintended direction; inactive means score below 0.9.

Assays:
[1] = molecular target: Cellular tumor antigen p53 (Homo sapiens) (UniProt P04637); test: TOX21_p53_BLA_p2_ratio: Tox21 HCT-116 p53 Agonism Beta-lactamase Assay, Ratio, Phase 2 (AID 2283592)
Method in brief: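 HCT116 p53-bla; 4000 cells/well; 5 h pre-incubation; cpd in DMSO, 217-fold dilution; 16 h 37C/5% CO2; CCF4-AM 2 h RT; Ex 405, Em 460/530 ratio; DMSO = baseline; positive fitting direction.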

[2] = TOX21_p53_BLA_p3_viability: Viability Assessment in the Tox21 HCT-116 p53 Agonism Beta-lactamase Assay, Phase 3 (AID 2283593);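 further: cells exposed to compound for 16 h before reading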
Method in brief: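 HCT-116 cells (4000/well) rested 5 h at 37C, then got DMSO compounds by pin tool (217-fold dilution) for 16 h at 37C, 5% CO2. After the bla read, CellTiter-Glo was added and luminescence read at 30 min, room temperature.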

[3] = molecular target: Cellular tumor antigen p53 (Homo sapiens) (UniProt P04637); test: TOX21_p53_BLA_p3_ratio: Tox21 HCT-116 p53 Agonism Beta-lactamase Assay, Ratio, Phase 3 (AID 2283596)
Method in brief: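 HCT116 p53-bla cells (4000/well) given compound in DMSO (217-fold dilution) after 5 h, incubated 16 h at 37C. CCF4-AM substrate 2 h at room temperature; 460/530 nm emission ratio, gain fitted against DMSO.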

[4] = molecular target: Cellular tumor antigen p53 (Homo sapiens) (UniProt P04637); test: TOX21_p53_BLA_p5_ratio: Tox21 HCT-116 p53 Agonism Beta-lactamase Assay, Ratio, Phase 5 (AID 2283599)
Method in brief: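 HCT-116 cells carrying a p53-inducible beta-lactamase reporter were seeded at 4000 cells/well and dosed after 5 h with compound in DMSO (217-fold dilution). After 16 h at 37C, CCF4-AM substrate was added for 2 h, and the 460/530 nm emission ratio was scored as gain-of-signal versus DMSO.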

[5] = TOX21_p53_BLA_p5_viability: Viability Assessment in the Tox21 HCT-116 p53 Agonism Beta-lactamase Assay, Phase 5 (AID 2283600)
Method in brief: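 4000 cells/well; 5 h pre-incubation; DMSO compounds pin-transferred, 217-fold dilution; 16 h, 37C/5% CO2; CCF4-AM 2 h RT; CellTiter-Glo 30 min RT; luminescence.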

[6] = molecular target: Cellular tumor antigen p53 (Homo sapiens) (UniProt P04637); test: TOX21_p53_BLA_p4_ratio: Tox21 HCT-116 p53 Agonism Beta-lactamase Assay, Ratio, Phase 4 (AID 2283601)
Method in brief: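 HCT116 cells carrying an inducible beta-lactamase reporter were plated at 4000 cells/well, rested 5 h, then exposed to compounds in DMSO (217-fold dilution) for 16 h at 37C. CCF4-AM substrate was loaded 2 h at room temperature; 460/530 nm emission ratio scored gain-of-signal versus DMSO.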

[7] = TOX21_p53_BLA_p4_viability: Viability Assessment in the Tox21 HCT-116 p53 Agonism Beta-lactamase Assay, Phase 4 (AID 2283597);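 further: hits lower the luminescence signal meaning cytotoxicity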
Method in brief: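 Cells plated, 5 h pre-incubation; DMSO compounds pinned (217-fold dilution); 16 h, 37C/5% CO2; CCF4-AM 2 h RT; CellTiter-Glo 30 min RT; luminescence read.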

Measured: AC50

Sequence of Cellular tumor antigen p53 (Homo sapiens) (P04637 whole entry, looked up): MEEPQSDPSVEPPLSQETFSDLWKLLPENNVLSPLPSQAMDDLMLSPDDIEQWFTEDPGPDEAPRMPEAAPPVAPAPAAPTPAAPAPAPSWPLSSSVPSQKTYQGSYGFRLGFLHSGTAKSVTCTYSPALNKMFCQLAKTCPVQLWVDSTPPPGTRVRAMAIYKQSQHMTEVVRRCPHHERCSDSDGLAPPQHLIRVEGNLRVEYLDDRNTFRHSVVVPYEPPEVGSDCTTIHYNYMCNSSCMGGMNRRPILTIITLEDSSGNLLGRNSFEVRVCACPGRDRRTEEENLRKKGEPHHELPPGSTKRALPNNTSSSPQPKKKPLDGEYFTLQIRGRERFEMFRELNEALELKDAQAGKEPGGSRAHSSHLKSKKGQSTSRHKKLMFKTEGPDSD

O=C(Nc1ccccc1)N(Cc1ccc(Cl)cc1)C1CCCC1
not listed: [7]
inactive: all other assays above

CNc1ccc(C(=O)CC(O)CCC(C)C2OC(=O)CC(O)CC(=O)CC(O)CC(O)CC(O)CC(O)CC3(O)CC(O)C(C(=O)OC)C(CC(O[C@@H]4O[C@H](C)[C@@H](O)[C@H](N)[C@@H]4O)/C=C/C=C/C=C/C=C/C=C/C=C/C=C/C2C)O3)cc1 (some centres undefined) (tested in a mixture with another compound)
inactive: [2] | [3] | [7] | [6]
active: [1] 37.8 µM

[S]=[Sb](=[S])[S][Sb](=[S])=[S]
not listed: [7]
inactive: all other assays above

CCC(=O)O[C@H]1[C@@H](N2CCCCC2)C[C@H]2[C@@H]3CC[C@H]4C[C@H](OC(C)=O)[C@@H](N5CCCCC5)C[C@]4(C)[C@H]3CC[C@@]21C
inactive: [1] | [2] | [3] | [5]

Cc1cccc(Cc2cnc[nH]2)c1C
not listed: [7]
inactive: all other assays above

O=c1[nH]cc(N(CCCl)CCCl)c(=O)[nH]1
active: [3] 23 µM
not listed: [5]
inactive: all other assays above

CN1C(=O)NC(=O)C(C)(C2=CCCCC2)C1=O (centres undefined)
not listed: [7]
inactive: all other assays above
